From article PMC7862700, “An all-to-all approach to the identification of sequence-specific readers for epigenetic DNA modifications on cytosine”

Legend:
Experiment in all cases: DAPPL (digital affinity profiling via proximity ligation, sequencing); 10 mM Tris-HCl pH 7.5, 50 mM NaCl, 1 mM DTT, 4% glycerol, room temperature, 30 min; GST-TFs on glutathione beads, 16-mer random dsDNA library, 0.1% formaldehyde crosslink after washing; high values mean tight binding
FLI1 = target: T1, FLI1 (Homo sapiens, UniProt Q01543 1-452); conditions: protein: recombinant; tags: N-terminal GST; dsDNA, one strand shown
T1 sequence: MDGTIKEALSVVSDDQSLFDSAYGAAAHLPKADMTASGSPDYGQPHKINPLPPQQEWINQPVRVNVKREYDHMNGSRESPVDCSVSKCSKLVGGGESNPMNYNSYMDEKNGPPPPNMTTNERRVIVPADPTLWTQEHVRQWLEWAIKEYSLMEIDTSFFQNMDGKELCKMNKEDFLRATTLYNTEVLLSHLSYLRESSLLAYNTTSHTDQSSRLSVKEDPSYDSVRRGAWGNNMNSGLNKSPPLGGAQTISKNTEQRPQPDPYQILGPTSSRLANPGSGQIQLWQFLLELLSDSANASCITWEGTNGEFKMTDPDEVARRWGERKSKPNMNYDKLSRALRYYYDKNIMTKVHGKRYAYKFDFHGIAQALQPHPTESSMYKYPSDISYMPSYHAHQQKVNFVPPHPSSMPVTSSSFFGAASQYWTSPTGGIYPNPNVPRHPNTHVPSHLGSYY
Procedure, shortened: (§1)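 Sequencing on an Illumina NextSeq500 followed washing, crosslinking with 0.1% formaldehyde, proximity ligation (BsaI/T4 ligase, 1 h, 37 °C) and PCR amplification of pools that had been incubated for 30 min at room temperature with 200 nmole of a random double-stranded 16-mer DNA library in Tris/NaCl/DTT/glycerol buffer. Each pool held DNA-barcoded human transcription factors, expressed in yeast as GST fusions and captured on glutathione beads, plus a tag-only sample. Binding signal is a hexamer's read frequency for a factor divided by its frequency in the tag-only sample.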

ELK1 = target: T2, ELK1 (Homo sapiens, UniProt P19419 1-428); conditions: protein: recombinant; tags: N-terminal GST; dsDNA, one strand shown
T2 sequence: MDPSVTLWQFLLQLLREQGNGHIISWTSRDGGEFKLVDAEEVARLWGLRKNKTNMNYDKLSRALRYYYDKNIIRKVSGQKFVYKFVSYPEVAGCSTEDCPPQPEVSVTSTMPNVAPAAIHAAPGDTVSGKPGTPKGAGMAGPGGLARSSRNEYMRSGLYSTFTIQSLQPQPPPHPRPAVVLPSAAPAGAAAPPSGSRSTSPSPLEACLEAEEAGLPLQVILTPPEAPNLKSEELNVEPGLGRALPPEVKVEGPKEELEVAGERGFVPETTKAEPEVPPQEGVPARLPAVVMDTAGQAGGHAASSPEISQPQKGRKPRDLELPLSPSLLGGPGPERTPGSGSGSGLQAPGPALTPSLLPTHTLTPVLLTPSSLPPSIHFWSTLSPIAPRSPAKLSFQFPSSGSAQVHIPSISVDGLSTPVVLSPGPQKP
Procedure, shortened: as §1

GABPA = target: T3, GABPA (Homo sapiens, UniProt Q06546 1-454); conditions: protein: recombinant; tags: N-terminal GST; dsDNA, one strand shown
T3 sequence: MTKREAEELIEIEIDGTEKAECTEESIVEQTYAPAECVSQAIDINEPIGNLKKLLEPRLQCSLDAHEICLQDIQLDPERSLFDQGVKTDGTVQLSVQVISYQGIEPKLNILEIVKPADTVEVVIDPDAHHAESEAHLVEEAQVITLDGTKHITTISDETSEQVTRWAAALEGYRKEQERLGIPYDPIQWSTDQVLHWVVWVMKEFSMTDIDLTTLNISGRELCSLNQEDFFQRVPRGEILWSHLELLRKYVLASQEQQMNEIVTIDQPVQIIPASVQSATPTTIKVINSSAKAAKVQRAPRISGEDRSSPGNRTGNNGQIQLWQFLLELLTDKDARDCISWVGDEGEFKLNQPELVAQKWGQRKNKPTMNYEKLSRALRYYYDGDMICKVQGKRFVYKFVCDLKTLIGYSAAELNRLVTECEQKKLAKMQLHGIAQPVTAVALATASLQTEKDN
Procedure, shortened: as §1

ERG = target: T4, ERG (Homo sapiens, UniProt P11308 1-479); conditions: protein: recombinant; tags: N-terminal GST; dsDNA, one strand shown
T4 sequence: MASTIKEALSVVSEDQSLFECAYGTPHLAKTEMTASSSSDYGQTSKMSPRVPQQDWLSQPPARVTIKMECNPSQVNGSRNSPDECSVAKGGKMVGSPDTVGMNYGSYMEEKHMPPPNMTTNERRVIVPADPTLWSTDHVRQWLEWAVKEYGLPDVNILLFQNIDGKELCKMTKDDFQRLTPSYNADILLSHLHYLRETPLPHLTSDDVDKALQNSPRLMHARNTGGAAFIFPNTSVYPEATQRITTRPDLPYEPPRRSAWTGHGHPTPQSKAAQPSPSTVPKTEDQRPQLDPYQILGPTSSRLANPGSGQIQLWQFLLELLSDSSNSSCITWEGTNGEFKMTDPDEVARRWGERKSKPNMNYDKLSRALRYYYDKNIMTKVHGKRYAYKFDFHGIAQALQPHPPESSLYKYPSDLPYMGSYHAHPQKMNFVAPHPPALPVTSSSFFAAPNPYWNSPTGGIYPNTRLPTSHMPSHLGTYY
Procedure, shortened: as §1

ELF1 = ELF1 (Homo sapiens, UniProt P32519 1-619); conditions: protein: recombinant; tags: N-terminal GST; dsDNA, one strand shown
Procedure, shortened: as §1

EHF = target: T5, EHF (Homo sapiens, UniProt Q9NZC4 1-300); conditions: protein: recombinant; tags: N-terminal GST; dsDNA, one strand shown
T5 sequence: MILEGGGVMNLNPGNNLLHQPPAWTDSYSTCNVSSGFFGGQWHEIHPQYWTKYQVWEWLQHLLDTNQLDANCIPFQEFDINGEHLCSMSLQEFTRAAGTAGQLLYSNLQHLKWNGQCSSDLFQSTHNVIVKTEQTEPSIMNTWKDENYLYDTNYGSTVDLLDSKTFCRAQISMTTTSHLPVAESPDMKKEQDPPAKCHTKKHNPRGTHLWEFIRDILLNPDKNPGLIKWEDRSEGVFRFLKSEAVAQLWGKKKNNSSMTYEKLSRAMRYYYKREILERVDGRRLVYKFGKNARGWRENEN
Procedure, shortened: as §1

SPI1 = SPI1 (Homo sapiens, UniProt P17947 1-270); conditions: protein: recombinant; tags: N-terminal GST; dsDNA, one strand shown
Procedure, shortened: as §1

SPIB = SPIB (Homo sapiens, UniProt Q01892 1-262); conditions: protein: recombinant; tags: N-terminal GST; dsDNA, one strand shown
Procedure, shortened: as §1

ELK3 = target: T6, ELK3 (Homo sapiens, UniProt P41970 1-407); conditions: protein: recombinant; tags: N-terminal GST; dsDNA, one strand shown
T6 sequence: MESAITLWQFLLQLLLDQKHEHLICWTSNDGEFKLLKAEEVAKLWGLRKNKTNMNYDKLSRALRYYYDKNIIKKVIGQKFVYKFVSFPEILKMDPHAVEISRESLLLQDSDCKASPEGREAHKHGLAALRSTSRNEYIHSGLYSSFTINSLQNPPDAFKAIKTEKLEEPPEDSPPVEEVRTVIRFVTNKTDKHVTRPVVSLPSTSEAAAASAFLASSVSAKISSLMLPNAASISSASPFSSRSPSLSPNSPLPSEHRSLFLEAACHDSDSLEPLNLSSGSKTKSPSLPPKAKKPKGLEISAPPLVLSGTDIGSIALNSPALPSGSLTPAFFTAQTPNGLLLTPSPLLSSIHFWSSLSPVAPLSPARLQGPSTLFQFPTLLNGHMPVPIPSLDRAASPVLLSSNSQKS
Procedure, shortened: as §1

FEV = target: T7, FEV (Homo sapiens, UniProt Q99581 1-238); conditions: protein: recombinant; tags: N-terminal GST; dsDNA, one strand shown
T7 sequence: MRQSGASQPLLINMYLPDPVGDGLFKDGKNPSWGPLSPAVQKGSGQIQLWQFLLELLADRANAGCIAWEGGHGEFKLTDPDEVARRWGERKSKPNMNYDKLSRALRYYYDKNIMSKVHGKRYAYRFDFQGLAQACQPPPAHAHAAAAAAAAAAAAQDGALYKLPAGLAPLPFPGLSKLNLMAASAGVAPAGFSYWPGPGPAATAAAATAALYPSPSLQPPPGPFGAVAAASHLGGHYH
Procedure, shortened: as §1

ETV5 = ETV5 (Homo sapiens, UniProt P41161 1-510); conditions: protein: recombinant; tags: N-terminal GST; dsDNA, one strand shown
Procedure, shortened: as §1

HSF1 = HSF1 (Homo sapiens, UniProt Q00613 1-529); conditions: protein: recombinant; tags: N-terminal GST; chain copies: 3; dsDNA, one strand shown
Procedure, shortened: as §1

SPIC = target: T8, SPIC (Homo sapiens, UniProt Q8N5J4 1-248); conditions: protein: recombinant; tags: N-terminal GST; dsDNA, one strand shown
T8 sequence: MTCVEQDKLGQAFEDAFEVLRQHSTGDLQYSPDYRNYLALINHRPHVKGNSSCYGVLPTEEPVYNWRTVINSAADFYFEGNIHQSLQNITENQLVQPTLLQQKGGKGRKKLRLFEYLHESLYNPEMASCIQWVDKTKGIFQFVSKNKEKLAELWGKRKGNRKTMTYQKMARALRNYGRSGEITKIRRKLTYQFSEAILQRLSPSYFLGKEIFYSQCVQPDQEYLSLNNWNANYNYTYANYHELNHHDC
Procedure, shortened: as §1

ELF4 = ELF4 (Homo sapiens, UniProt Q99607 1-663); conditions: protein: recombinant; tags: N-terminal GST; dsDNA, one strand shown
Procedure, shortened: as §1

ELK4 = target: T9, ELK4 (Homo sapiens, UniProt P28324-2 1-405); conditions: protein: recombinant; tags: N-terminal GST; dsDNA, one strand shown
T9 sequence: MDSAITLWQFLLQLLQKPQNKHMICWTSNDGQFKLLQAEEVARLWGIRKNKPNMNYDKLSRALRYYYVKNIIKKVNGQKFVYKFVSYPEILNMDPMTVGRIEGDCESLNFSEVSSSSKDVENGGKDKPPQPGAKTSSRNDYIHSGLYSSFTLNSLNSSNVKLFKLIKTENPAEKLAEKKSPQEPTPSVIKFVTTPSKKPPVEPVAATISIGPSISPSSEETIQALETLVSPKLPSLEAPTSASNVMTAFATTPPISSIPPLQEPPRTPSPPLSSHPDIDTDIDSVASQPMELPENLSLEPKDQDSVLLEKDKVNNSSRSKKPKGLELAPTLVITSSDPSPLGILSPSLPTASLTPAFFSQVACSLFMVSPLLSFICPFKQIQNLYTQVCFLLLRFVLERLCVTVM
Procedure, shortened: as §1

ETV2 = target: T10, ETV2 (Homo sapiens, UniProt O00321 1-342); conditions: protein: recombinant; tags: N-terminal GST; dsDNA, one strand shown
T10 sequence: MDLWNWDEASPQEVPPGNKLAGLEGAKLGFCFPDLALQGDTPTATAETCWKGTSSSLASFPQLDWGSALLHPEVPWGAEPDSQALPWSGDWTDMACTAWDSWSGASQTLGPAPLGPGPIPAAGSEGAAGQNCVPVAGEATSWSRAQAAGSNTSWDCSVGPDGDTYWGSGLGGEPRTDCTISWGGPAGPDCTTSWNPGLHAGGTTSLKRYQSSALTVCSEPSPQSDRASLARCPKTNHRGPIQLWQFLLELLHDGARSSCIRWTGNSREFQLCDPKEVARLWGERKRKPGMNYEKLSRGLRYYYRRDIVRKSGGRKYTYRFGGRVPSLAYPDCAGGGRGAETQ
Procedure, shortened: as §1

ELF3 = target: T11, ELF3 (Homo sapiens, UniProt P78545 1-371); conditions: protein: recombinant; tags: N-terminal GST; dsDNA, one strand shown
T11 sequence: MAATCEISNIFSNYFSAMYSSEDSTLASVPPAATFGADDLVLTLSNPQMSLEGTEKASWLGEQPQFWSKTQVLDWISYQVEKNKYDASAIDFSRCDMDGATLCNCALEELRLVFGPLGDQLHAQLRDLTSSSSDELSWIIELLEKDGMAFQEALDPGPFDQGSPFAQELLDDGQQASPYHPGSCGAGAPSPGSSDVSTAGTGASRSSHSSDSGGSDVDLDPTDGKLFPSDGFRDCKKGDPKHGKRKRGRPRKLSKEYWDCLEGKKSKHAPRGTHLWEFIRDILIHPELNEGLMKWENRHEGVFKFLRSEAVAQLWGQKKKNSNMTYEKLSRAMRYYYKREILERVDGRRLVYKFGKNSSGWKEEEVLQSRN
Procedure, shortened: as §1

CRX = CRX (Homo sapiens, UniProt O43186 1-299); conditions: protein: recombinant; tags: N-terminal GST; dsDNA, one strand shown
Procedure, shortened: as §1

ETV1 = ETV1 (Homo sapiens, UniProt P50549 1-477); conditions: protein: recombinant; tags: N-terminal GST; dsDNA, one strand shown
Procedure, shortened: as §1

Chain of ETV5 (P41161 whole entry): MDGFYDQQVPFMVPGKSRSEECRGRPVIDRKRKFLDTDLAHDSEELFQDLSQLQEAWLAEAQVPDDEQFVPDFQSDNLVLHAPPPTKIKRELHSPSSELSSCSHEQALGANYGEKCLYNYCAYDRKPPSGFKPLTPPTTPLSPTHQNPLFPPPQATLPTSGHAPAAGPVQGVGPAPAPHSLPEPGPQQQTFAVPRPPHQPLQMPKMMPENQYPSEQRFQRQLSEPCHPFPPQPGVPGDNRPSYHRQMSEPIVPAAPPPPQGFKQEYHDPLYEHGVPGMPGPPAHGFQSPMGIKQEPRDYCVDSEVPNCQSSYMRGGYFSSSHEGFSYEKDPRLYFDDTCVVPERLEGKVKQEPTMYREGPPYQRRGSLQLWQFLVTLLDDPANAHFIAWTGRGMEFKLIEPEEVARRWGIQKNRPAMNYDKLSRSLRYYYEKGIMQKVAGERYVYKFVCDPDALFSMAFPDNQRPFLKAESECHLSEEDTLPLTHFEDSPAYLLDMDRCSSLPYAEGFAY
Chain of ELF1 (P32519 whole entry): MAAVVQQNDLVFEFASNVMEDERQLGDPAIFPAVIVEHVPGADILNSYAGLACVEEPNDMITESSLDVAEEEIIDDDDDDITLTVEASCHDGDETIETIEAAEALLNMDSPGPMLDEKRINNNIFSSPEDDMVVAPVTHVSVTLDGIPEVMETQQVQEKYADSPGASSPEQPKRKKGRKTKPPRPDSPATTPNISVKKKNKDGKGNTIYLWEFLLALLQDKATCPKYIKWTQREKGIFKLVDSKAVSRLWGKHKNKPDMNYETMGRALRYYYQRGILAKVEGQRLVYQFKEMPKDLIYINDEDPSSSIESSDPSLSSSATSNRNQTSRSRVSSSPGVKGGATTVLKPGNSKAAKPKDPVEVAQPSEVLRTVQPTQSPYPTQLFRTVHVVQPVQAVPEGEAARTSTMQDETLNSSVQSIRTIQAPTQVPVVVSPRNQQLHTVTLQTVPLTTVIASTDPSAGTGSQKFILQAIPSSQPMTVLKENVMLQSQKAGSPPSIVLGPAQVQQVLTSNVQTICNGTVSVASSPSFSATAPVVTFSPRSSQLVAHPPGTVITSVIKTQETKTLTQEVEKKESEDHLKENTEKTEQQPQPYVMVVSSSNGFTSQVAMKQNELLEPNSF
Chain of CRX (O43186 whole entry): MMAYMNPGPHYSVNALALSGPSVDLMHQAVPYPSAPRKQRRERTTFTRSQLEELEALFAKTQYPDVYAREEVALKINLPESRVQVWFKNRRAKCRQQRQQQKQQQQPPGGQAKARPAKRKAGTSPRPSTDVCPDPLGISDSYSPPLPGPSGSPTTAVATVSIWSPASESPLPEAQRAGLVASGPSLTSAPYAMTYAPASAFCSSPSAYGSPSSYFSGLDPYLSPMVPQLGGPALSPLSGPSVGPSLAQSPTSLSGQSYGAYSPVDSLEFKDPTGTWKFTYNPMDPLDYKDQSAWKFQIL
Chain of ELF4 (Q99607 whole entry): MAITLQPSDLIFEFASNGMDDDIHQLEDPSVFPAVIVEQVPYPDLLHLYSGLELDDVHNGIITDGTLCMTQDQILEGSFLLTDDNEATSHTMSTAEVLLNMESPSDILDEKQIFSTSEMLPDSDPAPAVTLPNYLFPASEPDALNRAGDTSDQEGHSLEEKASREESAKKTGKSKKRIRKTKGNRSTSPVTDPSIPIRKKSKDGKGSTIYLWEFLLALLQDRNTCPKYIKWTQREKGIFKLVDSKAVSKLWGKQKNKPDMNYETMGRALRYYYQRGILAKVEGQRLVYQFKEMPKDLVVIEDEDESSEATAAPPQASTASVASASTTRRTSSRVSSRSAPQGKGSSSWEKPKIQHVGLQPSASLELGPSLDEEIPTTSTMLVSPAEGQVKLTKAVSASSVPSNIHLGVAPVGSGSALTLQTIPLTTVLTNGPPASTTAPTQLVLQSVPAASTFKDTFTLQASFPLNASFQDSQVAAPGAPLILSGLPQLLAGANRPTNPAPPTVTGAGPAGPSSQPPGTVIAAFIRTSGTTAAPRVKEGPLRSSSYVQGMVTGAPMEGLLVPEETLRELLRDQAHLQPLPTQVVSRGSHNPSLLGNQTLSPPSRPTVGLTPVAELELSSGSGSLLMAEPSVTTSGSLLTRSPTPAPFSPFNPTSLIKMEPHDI
Chain of HSF1 (Q00613 whole entry): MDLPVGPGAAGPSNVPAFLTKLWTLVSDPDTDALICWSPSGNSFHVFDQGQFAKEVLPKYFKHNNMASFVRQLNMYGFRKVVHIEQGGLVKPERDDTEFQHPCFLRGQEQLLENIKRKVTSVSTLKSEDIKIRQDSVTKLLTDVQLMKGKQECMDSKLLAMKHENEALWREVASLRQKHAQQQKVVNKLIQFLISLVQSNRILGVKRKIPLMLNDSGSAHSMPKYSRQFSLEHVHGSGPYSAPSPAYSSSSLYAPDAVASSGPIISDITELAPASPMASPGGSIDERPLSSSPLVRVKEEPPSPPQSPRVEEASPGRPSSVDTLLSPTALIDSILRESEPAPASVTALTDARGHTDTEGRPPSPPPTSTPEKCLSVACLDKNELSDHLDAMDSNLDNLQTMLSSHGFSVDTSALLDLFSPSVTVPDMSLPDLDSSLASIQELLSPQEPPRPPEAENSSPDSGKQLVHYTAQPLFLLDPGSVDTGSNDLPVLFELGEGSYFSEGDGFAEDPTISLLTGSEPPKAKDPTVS
Chain of SPIB (Q01892 whole entry): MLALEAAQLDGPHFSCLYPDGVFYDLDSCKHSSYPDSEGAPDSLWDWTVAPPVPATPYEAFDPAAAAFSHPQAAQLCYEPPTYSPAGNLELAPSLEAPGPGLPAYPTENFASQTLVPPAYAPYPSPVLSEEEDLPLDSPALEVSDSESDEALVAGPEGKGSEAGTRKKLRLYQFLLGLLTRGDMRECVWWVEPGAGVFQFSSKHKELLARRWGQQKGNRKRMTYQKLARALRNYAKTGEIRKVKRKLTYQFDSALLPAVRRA
Chain of ETV1 (P50549 whole entry): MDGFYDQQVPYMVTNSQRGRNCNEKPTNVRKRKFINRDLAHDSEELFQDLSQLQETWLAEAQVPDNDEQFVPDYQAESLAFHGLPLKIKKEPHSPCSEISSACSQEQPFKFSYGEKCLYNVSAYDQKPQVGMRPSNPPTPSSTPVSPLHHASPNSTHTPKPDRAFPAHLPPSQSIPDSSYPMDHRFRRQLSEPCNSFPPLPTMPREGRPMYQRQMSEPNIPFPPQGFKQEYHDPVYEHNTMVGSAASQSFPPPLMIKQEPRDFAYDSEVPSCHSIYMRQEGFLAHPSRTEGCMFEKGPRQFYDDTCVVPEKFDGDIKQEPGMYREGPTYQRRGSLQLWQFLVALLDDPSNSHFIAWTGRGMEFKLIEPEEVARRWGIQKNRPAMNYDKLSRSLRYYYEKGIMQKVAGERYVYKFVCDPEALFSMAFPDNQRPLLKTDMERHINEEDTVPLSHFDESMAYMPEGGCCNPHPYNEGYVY

## TTACTT
FLI1
  binding signal: 1.44 fold enrichment (6-mer frequency, TF over GST control)
ELK1
  binding signal: 1.53 fold enrichment (6-mer frequency, TF over GST control)
GABPA
  binding signal: 1.44 fold enrichment (6-mer frequency, TF over GST control)
ERG
  binding signal: 1.44 fold enrichment (6-mer frequency, TF over GST control)
ELF1
  binding signal: 1.53 fold enrichment (6-mer frequency, TF over GST control)
EHF
  binding signal: 1.58 fold enrichment (6-mer frequency, TF over GST control)
SPI1
  binding signal: 1.59 fold enrichment (6-mer frequency, TF over GST control)
SPIB
  binding signal: 1.58 fold enrichment (6-mer frequency, TF over GST control)
ELK3
  binding signal: 1.64 fold enrichment (6-mer frequency, TF over GST control)
FEV
  binding signal: 1.55 fold enrichment (6-mer frequency, TF over GST control)
ETV5
  binding signal: 1.53 fold enrichment (6-mer frequency, TF over GST control)
HSF1
  binding signal: 1.41 fold enrichment (6-mer frequency, TF over GST control)
SPIC
  binding signal: 1.33 fold enrichment (6-mer frequency, TF over GST control)
ELF4
  binding signal: 1.46 fold enrichment (6-mer frequency, TF over GST control)
ELK4
  binding signal: 1.33 fold enrichment (6-mer frequency, TF over GST control)
ETV2
  binding signal: 1.66 fold enrichment (6-mer frequency, TF over GST control)
ELF3
  binding signal: 1.75 fold enrichment (6-mer frequency, TF over GST control)
CRX
  binding signal: 1.95 fold enrichment (6-mer frequency, TF over GST control)
ETV1
  binding signal: 1.55 fold enrichment (6-mer frequency, TF over GST control)
